Screening data (PubChem BioAssay)
The list is not random: actives were taken first. Their share in the collection is about 27%.
CYP2C19 inhib: blockers of cytochrome P450 2C19 activity – biochemical, luminescence, ADME assay, primary screen; P33261; CYP2C19 Supersomes, luciferin-H EGE luminescence, 30 min; inhibition, % at 5 µM; 21% of 96,000 active;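 active = CYP2C19 inhibition above a set limit at 5 µM in the primary screen, cut at about 50% in these data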
CYP2C9 act: human CYP2C9 activators, primary screen, biochemical, luminescence; Cytochrome P450 2C9 (Homo sapiens), P11712; recombinant CYP2C9, luciferin-H conversion; active compounds read high; factor 1 = untreated enzyme, 0 = blocked; activation factor at 5 µM; 1.4% of 96,000 active;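 active = activation factor of 2 or more for CYP2C9 at a 5 µM dose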
Cav32 inh: Cav3.2 calcium influx blockers – cell-based, Fluo-4 calcium fluorescence, FDSS, MLSMR library, primary screen; AID 449739, 2010; Voltage-dependent T-type calcium channel subunit alpha-1H (Homo sapiens), O95180; 4% of 100,000 active; Cav3.2-expressing cells; active compounds read low; B-score at 10 µM;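 active = single-dose well whose peak fluorescence ratio is a statistical outlier from its plate by either plate-standardised score or position-corrected B-score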
Target sequence (O95180 whole entry, looked up): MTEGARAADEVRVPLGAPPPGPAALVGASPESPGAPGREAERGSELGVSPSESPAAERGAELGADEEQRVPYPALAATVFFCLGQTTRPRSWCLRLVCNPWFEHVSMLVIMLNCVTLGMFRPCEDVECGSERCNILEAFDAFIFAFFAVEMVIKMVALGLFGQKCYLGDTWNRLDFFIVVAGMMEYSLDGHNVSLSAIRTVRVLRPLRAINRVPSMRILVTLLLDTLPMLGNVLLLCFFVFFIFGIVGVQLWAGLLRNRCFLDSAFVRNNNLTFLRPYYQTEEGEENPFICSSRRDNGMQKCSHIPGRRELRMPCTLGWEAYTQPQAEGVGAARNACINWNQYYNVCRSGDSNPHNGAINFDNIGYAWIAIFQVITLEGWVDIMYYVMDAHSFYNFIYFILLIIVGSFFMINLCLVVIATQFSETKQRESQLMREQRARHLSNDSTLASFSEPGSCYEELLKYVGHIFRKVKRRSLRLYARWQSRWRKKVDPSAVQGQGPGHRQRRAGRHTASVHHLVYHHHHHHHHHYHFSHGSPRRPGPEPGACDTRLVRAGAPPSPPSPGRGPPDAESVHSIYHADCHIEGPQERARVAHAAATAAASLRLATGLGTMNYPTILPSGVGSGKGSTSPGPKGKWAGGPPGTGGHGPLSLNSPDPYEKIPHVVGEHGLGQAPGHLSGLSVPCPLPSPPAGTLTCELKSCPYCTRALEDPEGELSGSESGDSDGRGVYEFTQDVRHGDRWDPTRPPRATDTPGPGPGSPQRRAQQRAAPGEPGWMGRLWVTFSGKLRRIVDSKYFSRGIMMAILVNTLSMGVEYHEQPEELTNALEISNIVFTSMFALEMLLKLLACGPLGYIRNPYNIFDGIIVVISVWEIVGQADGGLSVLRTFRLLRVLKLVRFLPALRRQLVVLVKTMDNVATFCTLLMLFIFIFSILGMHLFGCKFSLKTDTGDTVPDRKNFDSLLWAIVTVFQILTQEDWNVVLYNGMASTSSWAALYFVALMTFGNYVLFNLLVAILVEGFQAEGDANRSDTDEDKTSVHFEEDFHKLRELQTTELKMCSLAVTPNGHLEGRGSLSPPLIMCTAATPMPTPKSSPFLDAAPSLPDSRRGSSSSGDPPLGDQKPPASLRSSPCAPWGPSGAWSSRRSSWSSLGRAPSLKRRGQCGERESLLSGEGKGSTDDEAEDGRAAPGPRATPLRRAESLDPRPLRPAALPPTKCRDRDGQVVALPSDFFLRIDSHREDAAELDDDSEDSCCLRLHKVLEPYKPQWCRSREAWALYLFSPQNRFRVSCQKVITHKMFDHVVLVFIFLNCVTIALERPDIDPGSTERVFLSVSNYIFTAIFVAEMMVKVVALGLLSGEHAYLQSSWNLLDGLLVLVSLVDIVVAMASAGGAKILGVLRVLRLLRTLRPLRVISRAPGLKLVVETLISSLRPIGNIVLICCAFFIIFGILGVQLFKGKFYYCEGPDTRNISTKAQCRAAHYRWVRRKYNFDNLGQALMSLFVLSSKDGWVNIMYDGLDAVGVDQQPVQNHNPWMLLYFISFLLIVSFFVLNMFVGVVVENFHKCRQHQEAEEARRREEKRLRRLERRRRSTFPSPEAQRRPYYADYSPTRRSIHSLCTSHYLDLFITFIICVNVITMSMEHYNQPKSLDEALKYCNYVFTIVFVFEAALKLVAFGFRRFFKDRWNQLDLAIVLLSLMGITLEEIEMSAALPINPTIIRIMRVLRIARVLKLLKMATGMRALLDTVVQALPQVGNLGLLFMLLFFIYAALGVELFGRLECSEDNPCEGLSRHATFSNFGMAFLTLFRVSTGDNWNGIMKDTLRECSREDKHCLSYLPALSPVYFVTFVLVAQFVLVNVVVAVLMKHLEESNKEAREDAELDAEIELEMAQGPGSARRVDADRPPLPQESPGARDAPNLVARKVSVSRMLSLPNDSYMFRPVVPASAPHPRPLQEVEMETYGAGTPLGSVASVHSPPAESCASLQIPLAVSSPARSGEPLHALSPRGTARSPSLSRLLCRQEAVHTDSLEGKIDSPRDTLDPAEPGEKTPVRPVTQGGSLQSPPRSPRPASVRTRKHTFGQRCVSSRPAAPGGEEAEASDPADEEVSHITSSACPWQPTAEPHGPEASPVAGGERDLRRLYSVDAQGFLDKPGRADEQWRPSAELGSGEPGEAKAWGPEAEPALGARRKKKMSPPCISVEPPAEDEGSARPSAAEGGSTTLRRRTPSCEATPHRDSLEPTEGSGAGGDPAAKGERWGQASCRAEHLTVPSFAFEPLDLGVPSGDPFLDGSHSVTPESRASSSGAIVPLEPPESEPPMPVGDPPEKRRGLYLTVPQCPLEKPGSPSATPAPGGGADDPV
CYP2C19 activ: human CYP2C19 activators, primary screen, biochemical, luminescence; Cytochrome P450 2C19 (Homo sapiens), P33261; recombinant CYP2C19, luciferin-H EGE luminescence; active compounds read high; 0 = fully inhibited enzyme, 1 = untreated enzyme; activation factor at 5 µM; 96,000 tested, under 10 active; AID 1025, 2008;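 active = activation factor of at least 2 at 5 µM in the primary screen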
CYP2C9 inhib: blockers of cytochrome P450 2C9 activity – biochemical, luminescence, ADME assay, primary screen. AID 777, 2007. 20% of 96,000 active. inhibition, % at 5 µM. CYP2C9 Supersomes, luciferin-H conversion;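 active = blocking of liver enzyme CYP2C9 beyond about 50% at 5 µM, limit read from the data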
Numbers stand for hits.

Cc1cccc(NC(=O)CCSc2nc(C)cc(C)n2)c1 was read as CYP2C19 inhib 52, CYP2C9 act 2.7, Cav32 inh inactive, CYP2C19 activ inactive and CYP2C9 inhib inactive.
Cc1ccc2cccc(Oc3nnnn3-c3ccccc3)c2n1 was read as CYP2C19 inhib 95, CYP2C9 act inactive, Cav32 inh inactive, CYP2C19 activ inactive and CYP2C9 inhib inactive.
Screening O=C(CSc1nc2c(c(=O)[nH]1)CCC2)Nc1cccc(Cl)c1 returned CYP2C19 inhib inactive, CYP2C9 act inactive, Cav32 inh inactive, CYP2C19 activ inactive and CYP2C9 inhib inactive.
`CCOc1cc(CNCCSc2nnnn2C)cc(Br)c1OCc1ccccc1` gave CYP2C19 inhib 94, CYP2C9 act inactive, Cav32 inh inactive, CYP2C19 activ inactive and CYP2C9 inhib 81.
CNC(=O)c1ccc(N(Cc2ccccc2)S(C)(=O)=O)cc1 was read as CYP2C19 inhib 52.2, CYP2C9 act inactive, Cav32 inh inactive, CYP2C19 activ inactive and CYP2C9 inhib inactive.
Screening NC1=NC(c2ccc(Cl)cc2)n2c(nc3ccccc32)N1 (stereo not drawn) returned CYP2C19 inhib 88, CYP2C9 act inactive, Cav32 inh inactive, CYP2C19 activ inactive and CYP2C9 inhib inactive.
For CCOC(=O)C1=C(C)N(Cc2ccccc2)C(=O)NC1c1ccc(OC)cc1 (stereo not drawn) the results were Cav32 inh -5.8.
Screening CC(C)C(NS(=O)(=O)c1cccs1)C(=O)NCc1ccc2c(c1)OCO2 (stereo not drawn) returned CYP2C19 inhib 94, CYP2C9 act inactive, Cav32 inh inactive, CYP2C19 activ inactive and CYP2C9 inhib 84.
COc1ccc(-c2nnc(SCC(=O)Nc3cccc(Cl)c3)o2)cc1 was read as CYP2C19 inhib inactive, CYP2C9 act inactive, Cav32 inh inactive, CYP2C19 activ inactive and CYP2C9 inhib inactive.
For O=C1CC(c2ccc(F)cc2)Cc2nc(N3CCOCC3)ncc21 (stereo not drawn) the results were CYP2C19 inhib 77, CYP2C9 act inactive, Cav32 inh inactive, CYP2C19 activ inactive and CYP2C9 inhib inactive.
For CCOC(=O)c1ccccc1NC(=O)COc1ccccc1 the results were CYP2C19 inhib inactive, CYP2C9 act inactive, Cav32 inh inactive, CYP2C19 activ inactive and CYP2C9 inhib inactive.
`O=[N+]([O-])c1ccc2c(c1)C(N1CCOCC1)/C(=C/COc1ccc3ccccc3c1Br)O2` (stereo not drawn) gave CYP2C19 inhib 52.1, CYP2C9 act inactive, Cav32 inh inactive, CYP2C19 activ inactive and CYP2C9 inhib inactive.
COc1cc(C(C#N)N2CCOCC2)ccc1O (stereo not drawn) was read as CYP2C19 inhib inactive, CYP2C9 act inactive, Cav32 inh inactive, CYP2C19 activ inactive and CYP2C9 inhib inactive.
Screening CC(CN1CCCC(C(N)=O)C1)c1ccccc1 (stereo not drawn) returned CYP2C19 inhib inactive, CYP2C9 act inactive, Cav32 inh inactive, CYP2C19 activ inactive and CYP2C9 inhib inactive.
Screening Cc1onc(-c2c(F)cccc2Cl)c1C(=O)OCC(=O)Nc1c(C)n(C)n(-c2ccccc2)c1=O returned CYP2C19 inhib inactive, CYP2C9 act inactive, Cav32 inh inactive, CYP2C19 activ inactive and CYP2C9 inhib inactive.
`CC(C)(C)C(=O)/C(C#N)=c1\s/c(=C\c2ccncc2)c(=O)n1CCCN1CCOCC1` gave CYP2C19 inhib inactive, CYP2C9 act inactive, CYP2C19 activ inactive and CYP2C9 inhib inactive.
For Cc1c(CN(C)C)c2c(n1Cc1ccccc1)C(=O)c1ccccc1-2 the results were CYP2C19 inhib inactive, CYP2C9 act inactive, Cav32 inh inactive, CYP2C19 activ inactive and CYP2C9 inhib inactive.
For CC(C)(C)NC(=O)COC(=O)c1cc(S(=O)(=O)N2CCCCC2)ccc1N1CCOCC1 the results were CYP2C19 inhib 66, CYP2C9 act inactive, Cav32 inh inactive, CYP2C19 activ inactive and CYP2C9 inhib 82.
Screening Cc1cccc(OCC(=O)Nc2ccc(C(=O)NCc3cccnc3)cc2)c1 returned CYP2C19 inhib 53, CYP2C9 act inactive, CYP2C19 activ inactive and CYP2C9 inhib inactive.
`Cc1ccc(Nc2cc(-n3nc(C)cc3C)ncn2)c(C)c1` gave CYP2C19 inhib 54, CYP2C9 act inactive, Cav32 inh inactive, CYP2C19 activ inactive and CYP2C9 inhib inactive.
For COc1cc2c3c([nH]c2cc1F)C(=O)NCC3 the results were Cav32 inh inactive.
Cc1c(C(=O)Nc2ccccn2)oc2ccccc12 was read as CYP2C19 inhib inactive, CYP2C9 act inactive, Cav32 inh inactive, CYP2C19 activ inactive and CYP2C9 inhib inactive.
For O=C(CCc1ccccc1)Nc1nnc(-c2cccs2)o1 the results were CYP2C19 inhib inactive, CYP2C9 act inactive, CYP2C19 activ inactive and CYP2C9 inhib inactive.
